# A number with no mark means an inactive call.
# Key:
# Test in all cases: log2 ratio of Biotin-Ahx-Ub-VS probe labelling (fragment/DMSO); higher = less target engagement (more negative = stronger competition), active = hit call of the paper (q ≤ 0.05, log2 ratio ≤ -1)
# Conditions in all cases: compound concentration: 200 uM; treatment time: 3 h
# USP19 = biological target: T1, USP19 (UniProt O94966)
# T1 sequence (whole entry): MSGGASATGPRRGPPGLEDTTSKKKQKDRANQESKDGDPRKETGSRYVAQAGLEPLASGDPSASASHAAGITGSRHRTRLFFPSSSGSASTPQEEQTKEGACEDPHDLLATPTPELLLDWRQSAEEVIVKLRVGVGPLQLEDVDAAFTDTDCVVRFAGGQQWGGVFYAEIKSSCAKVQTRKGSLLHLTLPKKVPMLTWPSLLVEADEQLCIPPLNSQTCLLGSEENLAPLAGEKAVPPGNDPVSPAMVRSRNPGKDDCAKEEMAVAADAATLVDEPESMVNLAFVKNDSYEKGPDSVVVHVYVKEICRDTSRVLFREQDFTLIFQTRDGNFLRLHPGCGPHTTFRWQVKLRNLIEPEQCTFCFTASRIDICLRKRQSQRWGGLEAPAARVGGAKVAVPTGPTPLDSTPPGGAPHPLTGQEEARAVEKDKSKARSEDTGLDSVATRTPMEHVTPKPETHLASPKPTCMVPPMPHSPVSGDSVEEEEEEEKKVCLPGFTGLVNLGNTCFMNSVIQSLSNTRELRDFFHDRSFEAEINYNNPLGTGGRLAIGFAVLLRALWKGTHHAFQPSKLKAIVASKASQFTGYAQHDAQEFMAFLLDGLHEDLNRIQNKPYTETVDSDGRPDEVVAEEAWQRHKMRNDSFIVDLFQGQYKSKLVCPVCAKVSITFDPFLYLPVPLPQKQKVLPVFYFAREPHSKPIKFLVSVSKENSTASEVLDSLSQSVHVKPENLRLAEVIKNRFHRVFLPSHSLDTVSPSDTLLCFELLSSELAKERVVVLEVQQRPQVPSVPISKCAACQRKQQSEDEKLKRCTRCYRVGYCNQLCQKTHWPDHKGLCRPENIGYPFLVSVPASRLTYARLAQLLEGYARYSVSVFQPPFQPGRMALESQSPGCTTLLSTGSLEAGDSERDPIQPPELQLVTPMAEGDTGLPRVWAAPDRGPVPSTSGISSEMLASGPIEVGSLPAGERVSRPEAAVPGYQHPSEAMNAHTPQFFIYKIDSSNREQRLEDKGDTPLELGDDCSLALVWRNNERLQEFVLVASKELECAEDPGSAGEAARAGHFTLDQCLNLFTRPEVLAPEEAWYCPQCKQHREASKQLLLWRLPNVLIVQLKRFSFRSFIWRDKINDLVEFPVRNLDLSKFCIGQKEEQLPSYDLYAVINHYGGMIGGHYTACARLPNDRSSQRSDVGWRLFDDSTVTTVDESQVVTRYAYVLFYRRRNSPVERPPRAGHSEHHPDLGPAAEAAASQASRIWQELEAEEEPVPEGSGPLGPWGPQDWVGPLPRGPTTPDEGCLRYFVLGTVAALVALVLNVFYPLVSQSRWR
# In short: (§1)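 HEK293T lysate, 495 µg per sample in Tris/CHAPS/IGEPAL buffer with protease inhibitors, was treated in triplicate with fragment at 200 µM or vehicle for 3 h and then with Biotin-Ahx-Ub-VS at 0.5 µM final for 1 h. Labelled DUBs were NeutrAvidin-enriched, digested with LysC and trypsin, and run by diaPASEF LC-MS/MS. Spectronaut label-free quantities were global-median-normalised, and values are average log2 fragment/vehicle ratios by unpaired t-test on proteins with ≥2 unique peptides.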
# USP22 = biological target: T2, USP22 (UniProt Q9UPT9)
# T2 sequence (whole entry): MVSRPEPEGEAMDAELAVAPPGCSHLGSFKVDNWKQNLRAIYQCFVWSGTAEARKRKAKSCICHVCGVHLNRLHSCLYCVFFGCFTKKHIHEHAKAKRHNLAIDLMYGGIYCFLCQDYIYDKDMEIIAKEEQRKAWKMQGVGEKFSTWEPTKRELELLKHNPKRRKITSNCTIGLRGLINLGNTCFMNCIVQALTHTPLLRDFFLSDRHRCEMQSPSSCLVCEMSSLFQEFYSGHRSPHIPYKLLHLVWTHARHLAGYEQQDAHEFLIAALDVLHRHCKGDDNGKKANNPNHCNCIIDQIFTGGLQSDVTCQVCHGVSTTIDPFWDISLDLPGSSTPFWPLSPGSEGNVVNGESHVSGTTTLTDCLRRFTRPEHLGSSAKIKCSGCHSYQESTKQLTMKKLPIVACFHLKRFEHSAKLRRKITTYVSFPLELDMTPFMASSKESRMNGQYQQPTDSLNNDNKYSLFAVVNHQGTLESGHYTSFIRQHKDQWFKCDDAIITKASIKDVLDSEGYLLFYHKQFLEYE
# In short: as §1
# USP24 = USP24 (UniProt Q9UPU5)
# USP24, sequence (Q9UPU5 whole entry): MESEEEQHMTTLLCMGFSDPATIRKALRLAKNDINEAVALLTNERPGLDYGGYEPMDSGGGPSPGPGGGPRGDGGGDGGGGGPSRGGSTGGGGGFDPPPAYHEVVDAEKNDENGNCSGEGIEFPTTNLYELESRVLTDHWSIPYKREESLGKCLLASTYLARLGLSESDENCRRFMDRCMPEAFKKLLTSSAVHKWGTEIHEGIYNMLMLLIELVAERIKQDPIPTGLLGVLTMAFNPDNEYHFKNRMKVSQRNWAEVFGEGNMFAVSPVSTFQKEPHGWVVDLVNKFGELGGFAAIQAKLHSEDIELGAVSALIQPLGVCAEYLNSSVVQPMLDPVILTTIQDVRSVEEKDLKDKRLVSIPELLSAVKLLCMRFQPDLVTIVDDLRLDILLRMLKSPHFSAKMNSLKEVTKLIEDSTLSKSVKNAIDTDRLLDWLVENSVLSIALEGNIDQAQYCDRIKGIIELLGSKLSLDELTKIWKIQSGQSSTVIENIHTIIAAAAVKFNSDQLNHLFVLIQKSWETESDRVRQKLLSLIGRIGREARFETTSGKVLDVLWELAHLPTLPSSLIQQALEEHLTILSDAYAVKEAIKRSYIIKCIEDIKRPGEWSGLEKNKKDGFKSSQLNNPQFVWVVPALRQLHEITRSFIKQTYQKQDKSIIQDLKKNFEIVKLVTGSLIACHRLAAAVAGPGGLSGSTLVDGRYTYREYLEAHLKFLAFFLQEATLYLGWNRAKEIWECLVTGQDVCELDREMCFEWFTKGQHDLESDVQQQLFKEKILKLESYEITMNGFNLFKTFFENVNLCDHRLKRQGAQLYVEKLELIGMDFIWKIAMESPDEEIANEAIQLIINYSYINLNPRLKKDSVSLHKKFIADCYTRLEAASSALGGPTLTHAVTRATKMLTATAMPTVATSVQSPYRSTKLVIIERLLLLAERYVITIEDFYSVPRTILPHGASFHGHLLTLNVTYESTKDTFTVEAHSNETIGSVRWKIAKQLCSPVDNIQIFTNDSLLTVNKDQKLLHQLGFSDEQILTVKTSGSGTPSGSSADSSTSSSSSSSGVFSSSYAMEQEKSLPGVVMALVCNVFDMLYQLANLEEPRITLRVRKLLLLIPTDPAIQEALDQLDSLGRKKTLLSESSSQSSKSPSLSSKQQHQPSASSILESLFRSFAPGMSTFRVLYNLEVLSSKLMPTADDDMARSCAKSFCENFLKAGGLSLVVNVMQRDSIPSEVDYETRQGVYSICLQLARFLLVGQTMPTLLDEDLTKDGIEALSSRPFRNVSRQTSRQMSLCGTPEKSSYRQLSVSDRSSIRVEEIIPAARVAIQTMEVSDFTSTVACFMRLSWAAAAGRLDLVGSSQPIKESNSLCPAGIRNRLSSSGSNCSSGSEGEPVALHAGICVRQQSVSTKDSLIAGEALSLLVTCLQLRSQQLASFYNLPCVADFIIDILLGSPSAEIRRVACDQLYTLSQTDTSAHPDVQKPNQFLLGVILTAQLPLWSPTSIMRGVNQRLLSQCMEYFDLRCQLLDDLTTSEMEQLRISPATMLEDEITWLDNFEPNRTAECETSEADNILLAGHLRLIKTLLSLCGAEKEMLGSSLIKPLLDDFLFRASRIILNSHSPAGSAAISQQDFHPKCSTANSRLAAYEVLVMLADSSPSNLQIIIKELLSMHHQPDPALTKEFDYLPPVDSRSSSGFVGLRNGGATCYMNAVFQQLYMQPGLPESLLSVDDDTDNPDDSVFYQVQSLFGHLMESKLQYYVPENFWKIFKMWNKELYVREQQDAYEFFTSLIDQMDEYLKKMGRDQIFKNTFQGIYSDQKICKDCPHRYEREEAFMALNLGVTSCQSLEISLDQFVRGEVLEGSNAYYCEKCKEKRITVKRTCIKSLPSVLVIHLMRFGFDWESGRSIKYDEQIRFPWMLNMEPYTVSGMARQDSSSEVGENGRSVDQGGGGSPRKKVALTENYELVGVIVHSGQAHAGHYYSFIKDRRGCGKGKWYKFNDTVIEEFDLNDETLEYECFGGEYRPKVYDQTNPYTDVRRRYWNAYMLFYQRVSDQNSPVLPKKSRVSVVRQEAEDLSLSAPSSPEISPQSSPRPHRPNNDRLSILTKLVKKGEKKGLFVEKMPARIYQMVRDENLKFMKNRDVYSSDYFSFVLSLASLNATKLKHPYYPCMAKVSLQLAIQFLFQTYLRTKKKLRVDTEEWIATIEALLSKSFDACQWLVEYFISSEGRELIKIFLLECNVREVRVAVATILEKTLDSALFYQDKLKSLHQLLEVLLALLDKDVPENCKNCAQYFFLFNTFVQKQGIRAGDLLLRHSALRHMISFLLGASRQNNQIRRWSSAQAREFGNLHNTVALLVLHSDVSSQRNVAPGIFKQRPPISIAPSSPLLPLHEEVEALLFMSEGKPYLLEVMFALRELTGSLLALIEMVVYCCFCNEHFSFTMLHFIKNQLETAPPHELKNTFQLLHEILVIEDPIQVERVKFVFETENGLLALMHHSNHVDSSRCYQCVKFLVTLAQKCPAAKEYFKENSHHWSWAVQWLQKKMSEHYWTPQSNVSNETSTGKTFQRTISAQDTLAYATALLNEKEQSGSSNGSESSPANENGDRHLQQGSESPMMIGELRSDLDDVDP
# In short: as §1
# USP25 = biological target: T3, USP25 (UniProt Q9UHP3)
# T3 sequence (whole entry): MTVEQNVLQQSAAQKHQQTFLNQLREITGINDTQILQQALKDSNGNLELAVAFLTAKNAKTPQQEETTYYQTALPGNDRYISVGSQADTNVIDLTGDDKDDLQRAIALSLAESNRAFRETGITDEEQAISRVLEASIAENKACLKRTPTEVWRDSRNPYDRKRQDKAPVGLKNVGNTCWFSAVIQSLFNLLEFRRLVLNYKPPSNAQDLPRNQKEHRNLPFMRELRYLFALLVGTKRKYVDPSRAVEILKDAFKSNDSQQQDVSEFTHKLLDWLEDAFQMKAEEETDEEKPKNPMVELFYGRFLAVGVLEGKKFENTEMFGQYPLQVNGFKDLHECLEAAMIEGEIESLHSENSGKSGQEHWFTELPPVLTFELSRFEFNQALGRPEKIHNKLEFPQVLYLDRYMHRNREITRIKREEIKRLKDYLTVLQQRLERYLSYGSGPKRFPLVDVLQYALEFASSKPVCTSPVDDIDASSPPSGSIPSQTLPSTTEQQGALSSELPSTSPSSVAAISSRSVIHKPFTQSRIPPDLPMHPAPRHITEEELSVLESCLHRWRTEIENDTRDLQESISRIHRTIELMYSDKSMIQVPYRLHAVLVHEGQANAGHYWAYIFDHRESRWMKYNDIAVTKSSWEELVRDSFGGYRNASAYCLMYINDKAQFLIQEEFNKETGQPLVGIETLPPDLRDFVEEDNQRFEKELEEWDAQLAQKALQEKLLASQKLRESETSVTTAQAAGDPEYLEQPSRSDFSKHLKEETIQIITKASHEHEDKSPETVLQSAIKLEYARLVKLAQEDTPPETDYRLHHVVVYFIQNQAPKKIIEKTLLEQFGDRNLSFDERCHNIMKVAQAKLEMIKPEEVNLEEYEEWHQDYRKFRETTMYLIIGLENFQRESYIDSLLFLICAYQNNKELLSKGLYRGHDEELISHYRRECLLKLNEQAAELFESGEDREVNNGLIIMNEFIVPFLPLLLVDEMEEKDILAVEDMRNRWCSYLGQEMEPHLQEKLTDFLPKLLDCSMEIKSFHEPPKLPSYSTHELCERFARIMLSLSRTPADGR
# In short: as §1
# USP28 = biological target: T4, USP28 (UniProt Q96RU2)
# T4 sequence (whole entry): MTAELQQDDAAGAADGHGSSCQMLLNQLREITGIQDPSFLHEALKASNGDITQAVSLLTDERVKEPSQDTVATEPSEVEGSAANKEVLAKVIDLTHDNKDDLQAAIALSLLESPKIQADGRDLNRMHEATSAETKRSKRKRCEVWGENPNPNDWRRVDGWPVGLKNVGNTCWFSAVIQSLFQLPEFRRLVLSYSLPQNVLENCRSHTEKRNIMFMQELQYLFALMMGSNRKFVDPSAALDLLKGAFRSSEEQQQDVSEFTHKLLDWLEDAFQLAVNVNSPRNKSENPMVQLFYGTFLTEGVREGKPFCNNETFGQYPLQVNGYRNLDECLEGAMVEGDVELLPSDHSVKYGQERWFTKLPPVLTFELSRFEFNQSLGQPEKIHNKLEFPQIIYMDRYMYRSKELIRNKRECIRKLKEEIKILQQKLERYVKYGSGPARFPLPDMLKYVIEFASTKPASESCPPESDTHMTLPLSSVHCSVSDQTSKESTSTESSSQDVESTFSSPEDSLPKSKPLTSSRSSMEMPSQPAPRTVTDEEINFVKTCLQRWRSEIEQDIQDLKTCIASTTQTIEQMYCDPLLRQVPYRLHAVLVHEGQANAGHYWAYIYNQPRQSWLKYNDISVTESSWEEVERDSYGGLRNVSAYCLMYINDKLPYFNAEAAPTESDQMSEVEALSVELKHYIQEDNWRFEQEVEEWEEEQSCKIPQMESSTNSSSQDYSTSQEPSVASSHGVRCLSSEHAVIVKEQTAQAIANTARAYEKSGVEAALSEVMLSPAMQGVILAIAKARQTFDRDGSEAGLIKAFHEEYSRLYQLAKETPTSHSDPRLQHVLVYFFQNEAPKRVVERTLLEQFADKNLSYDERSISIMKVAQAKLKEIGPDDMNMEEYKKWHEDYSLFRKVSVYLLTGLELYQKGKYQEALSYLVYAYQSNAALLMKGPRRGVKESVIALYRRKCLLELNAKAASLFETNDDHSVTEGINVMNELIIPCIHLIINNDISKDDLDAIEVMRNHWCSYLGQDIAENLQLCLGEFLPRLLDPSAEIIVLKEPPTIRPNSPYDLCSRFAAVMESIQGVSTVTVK
# In short: as §1
smiles,measurement,setting,value
O=C(CCl)N1CCOC(c2cccc(F)c2)C1 (stereo not given),log2 ratio of Biotin-Ahx-Ub-VS probe labelling,USP19,-0.335
same,log2 ratio of Biotin-Ahx-Ub-VS probe labelling,USP22,-0.24
same,log2 ratio of Biotin-Ahx-Ub-VS probe labelling,USP24,-1.13 (active)
same,log2 ratio of Biotin-Ahx-Ub-VS probe labelling,USP25,-0.541
same,log2 ratio of Biotin-Ahx-Ub-VS probe labelling,USP28,-0.953
